Active and inactive are the calls of the source.
What was measured:
[1] = binders of probe aFSTL3 on microarray, primary screen, stem cell growth factor project, biochemical, small-molecule microarray, fluorescence 635/667 (AID 1064); settings: higher = more signal;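 further: measures binding of the biotinylated anti-FSTL3 antibody to printed compounds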
[2] = binders from COS7 lysate, DM2A8 probe, primary screen, torsin A project, cell lysate, small-molecule microarray, fluorescence 635/667 (AID 1065); settings: higher = more signal, COS7 lysate expressing mutant human TOR1A
[3] = binders of probe aFGF2 on microarray, primary screen, stem cell growth factor project, biochemical, small-molecule microarray, fluorescence 635/667 (AID 1067); settings: higher = more signal;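 further: measures binding of biotinylated aFGF2 protein to printed compounds on slides; z-score merges feature fluorescence and signal-to-noise across triplicate slides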
[4] = binders of probe aFGF10 on microarray, primary screen, stem cell growth factor project, biochemical, small-molecule microarray, fluorescence 635/667 (AID 1071); settings: higher = more signal;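 further: score merges 667 nm spot intensity and signal to noise from triplicate slides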
[5] = target: Neurogenic locus notch homolog protein 2 (Homo sapiens) (UniProt Q04721); assay: Notch2 binders on small-molecule microarrays, primary screen, biochemical, small-molecule microarray, 635 nm fluorescence, stem cell growth factors (AID 1073); settings: Notch2 binding, higher = more signal
[6] = target: Pro-neuregulin-1, membrane-bound isoform (Homo sapiens) (UniProt Q02297); assay: NRG1 binders on small-molecule microarrays, primary screen, psychiatric disease protein project, biochemical, small-molecule microarray, fluorescence 635/667 (AID 1075); settings: NRG1 binding, 635 nm fluorescence, higher = more signal;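 further: score combines 667 nm spot fluorescence with signal to noise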
Sequence of Pro-neuregulin-1, membrane-bound isoform (Homo sapiens) (Q02297 whole entry, looked up, the tested form may be a part, canonical isoform): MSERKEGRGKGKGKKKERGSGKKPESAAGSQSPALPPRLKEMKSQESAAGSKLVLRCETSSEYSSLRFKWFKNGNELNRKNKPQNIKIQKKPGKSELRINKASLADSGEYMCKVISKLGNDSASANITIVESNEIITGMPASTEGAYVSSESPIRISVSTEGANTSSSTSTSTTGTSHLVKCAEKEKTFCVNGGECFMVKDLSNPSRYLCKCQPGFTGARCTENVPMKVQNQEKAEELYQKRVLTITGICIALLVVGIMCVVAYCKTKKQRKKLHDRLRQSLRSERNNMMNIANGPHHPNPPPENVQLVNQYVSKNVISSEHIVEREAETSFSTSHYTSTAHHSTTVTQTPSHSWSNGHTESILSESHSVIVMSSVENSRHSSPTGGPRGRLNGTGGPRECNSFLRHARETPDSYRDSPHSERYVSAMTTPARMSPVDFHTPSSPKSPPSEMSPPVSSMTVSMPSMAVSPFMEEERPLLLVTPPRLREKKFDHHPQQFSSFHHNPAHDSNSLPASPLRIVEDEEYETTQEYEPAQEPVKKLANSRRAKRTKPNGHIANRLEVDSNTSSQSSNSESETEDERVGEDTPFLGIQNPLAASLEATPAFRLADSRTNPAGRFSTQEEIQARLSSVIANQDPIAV

[7] = tested on: Neuregulin-1 EGF-like domain; assay: binders of neuregulin-1 EGF-like domain, primary screen, biochemical, small-molecule microarray, 635 nm fluorescence (AID 1081); settings: small-molecule microarray binding, higher = more signal;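 further: binding of the protein to compounds printed on small-molecule microarray slides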
[8] = FRG1 promoter luciferase signal modulators, primary screen, FRG1 inhibition for FSHD, cell-based, C2C12 myotubes, firefly/Renilla luciferase, luminescence (AID 1084); settings: higher = more signal, called active from +8 up or from −8 down
[9] = binders of probe aFST on microarray, primary screen, stem cell growth factor project, biochemical, small-molecule microarray, fluorescence 635/667 (AID 1086); settings: higher = more signal;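 further: score merges 667 nm fluorescence with signal-to-noise of each printed compound spot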
[10] = binders of probe aHhip on microarray, primary screen, stem cell growth factor project, biochemical, small-molecule microarray, fluorescence 635/667 (AID 1087); settings: higher = more signal;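 further: score merges spot fluorescence at 667nm with spot signal to noise ratio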
[11] = tested on: PRMT1 (protein arginine N-methyltransferase 1); assay: PRMT1 binders on small-molecule microarrays, primary screen, biochemical, small-molecule microarray, 635 nm fluorescence (AID 1088); settings: small-molecule microarray binding, higher = more signal;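 further: binding of Prmt1 protein to compounds spotted on small-molecule microarray slides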
[12] = yeast growth modulation, basal conditions, primary screen, YJM789 clinical isolate, OD600, 24 h (AID 1089);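 further: growth of clinical yeast isolate S. cerevisiae YJM 789 seeded 1000 cells per well; test concentration not given here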; settings: S. cerevisiae YJM789 growth, higher = more signal, called active from +8 up or from −8 down
[13] = fission yeast growth modulation, primary screen, strain 972, OD600, 24 h, no modulator (AID 1090);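 further: basal condition with compound alone and no growth modifier present; test concentration not given here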; settings: S. pombe 972 growth, higher = more signal, called active from +8 up or from −8 down
[14] = S. cerevisiae growth modulation with rapamycin, primary screen, strain BY4716, OD600, 96 h (AID 1091); settings: higher = more signal, called active from +8 up or from −8 down; further: test concentration not given here
[15] = target: Torsin-1A-interacting protein 2 (Homo sapiens) (UniProt Q8NFQ8); assay: LULL1 binders on small-molecule microarray, primary screen, cell lysate, human LULL1 lysate, 635/667 nm fluorescence (AID 1092); settings: hLULL1 lysate binding, 635 nm fluorescence, higher = more signal;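 further: probe is lysate of COS7 cells overexpressing human LULL1; score merges per-feature 667 nm fluorescence with signal-to-noise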
Sequence of Torsin-1A-interacting protein 2 (Homo sapiens) (Q8NFQ8 whole entry, looked up): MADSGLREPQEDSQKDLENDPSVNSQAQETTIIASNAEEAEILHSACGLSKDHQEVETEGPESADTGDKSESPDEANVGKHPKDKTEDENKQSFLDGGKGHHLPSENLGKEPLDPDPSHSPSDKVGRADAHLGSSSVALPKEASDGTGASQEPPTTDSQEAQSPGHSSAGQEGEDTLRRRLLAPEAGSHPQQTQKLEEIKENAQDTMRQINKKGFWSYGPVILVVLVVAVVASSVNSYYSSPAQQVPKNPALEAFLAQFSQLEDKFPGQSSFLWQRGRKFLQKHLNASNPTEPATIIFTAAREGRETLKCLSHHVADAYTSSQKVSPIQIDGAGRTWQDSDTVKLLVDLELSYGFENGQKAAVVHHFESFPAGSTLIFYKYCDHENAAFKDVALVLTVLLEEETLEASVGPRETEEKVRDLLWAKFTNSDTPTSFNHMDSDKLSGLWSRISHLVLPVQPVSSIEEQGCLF

[16] = E. coli growth modulation, two-sided OD650, primary screen, E. coli filamentation project, strain DRC41, 24 h (AID 1093); settings: OD650, 24 h, higher = more signal, called active from +8 up or from −8 down;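 further: MC1000 strain lacking acrAB efflux and sulA so SOS filamentation is blocked; test concentration not given here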
[17] = small-molecule microarray binders of probe aLefty2, primary screen, biochemical, biotinylated probe, 635/667 nm fluorescence (AID 1094); settings: higher = more signal;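 further: score merges spot fluorescence near 667 nm with spot signal-to-noise ratio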
[18] = tested on: Noggin (protein binding on small-molecule microarray); assay: Noggin binders on small-molecule microarray, primary screen, biochemical, 635/667 nm fluorescence (AID 1095); settings: 635 nm fluorescence, higher = more signal;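 further: score merges 667 nm feature fluorescence with signal to noise over triplicate slides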
[19] = target: Neurogenic locus notch homolog protein 3 (Homo sapiens) (UniProt Q9UM47); assay: NOTCH3 binders on small-molecule microarray, primary screen, biochemical, 635/667 nm fluorescence (AID 1096); settings: NOTCH3 binding, 635 nm fluorescence, higher = more signal
Sequence of Neurogenic locus notch homolog protein 3 (Homo sapiens) (Q9UM47 whole entry, looked up): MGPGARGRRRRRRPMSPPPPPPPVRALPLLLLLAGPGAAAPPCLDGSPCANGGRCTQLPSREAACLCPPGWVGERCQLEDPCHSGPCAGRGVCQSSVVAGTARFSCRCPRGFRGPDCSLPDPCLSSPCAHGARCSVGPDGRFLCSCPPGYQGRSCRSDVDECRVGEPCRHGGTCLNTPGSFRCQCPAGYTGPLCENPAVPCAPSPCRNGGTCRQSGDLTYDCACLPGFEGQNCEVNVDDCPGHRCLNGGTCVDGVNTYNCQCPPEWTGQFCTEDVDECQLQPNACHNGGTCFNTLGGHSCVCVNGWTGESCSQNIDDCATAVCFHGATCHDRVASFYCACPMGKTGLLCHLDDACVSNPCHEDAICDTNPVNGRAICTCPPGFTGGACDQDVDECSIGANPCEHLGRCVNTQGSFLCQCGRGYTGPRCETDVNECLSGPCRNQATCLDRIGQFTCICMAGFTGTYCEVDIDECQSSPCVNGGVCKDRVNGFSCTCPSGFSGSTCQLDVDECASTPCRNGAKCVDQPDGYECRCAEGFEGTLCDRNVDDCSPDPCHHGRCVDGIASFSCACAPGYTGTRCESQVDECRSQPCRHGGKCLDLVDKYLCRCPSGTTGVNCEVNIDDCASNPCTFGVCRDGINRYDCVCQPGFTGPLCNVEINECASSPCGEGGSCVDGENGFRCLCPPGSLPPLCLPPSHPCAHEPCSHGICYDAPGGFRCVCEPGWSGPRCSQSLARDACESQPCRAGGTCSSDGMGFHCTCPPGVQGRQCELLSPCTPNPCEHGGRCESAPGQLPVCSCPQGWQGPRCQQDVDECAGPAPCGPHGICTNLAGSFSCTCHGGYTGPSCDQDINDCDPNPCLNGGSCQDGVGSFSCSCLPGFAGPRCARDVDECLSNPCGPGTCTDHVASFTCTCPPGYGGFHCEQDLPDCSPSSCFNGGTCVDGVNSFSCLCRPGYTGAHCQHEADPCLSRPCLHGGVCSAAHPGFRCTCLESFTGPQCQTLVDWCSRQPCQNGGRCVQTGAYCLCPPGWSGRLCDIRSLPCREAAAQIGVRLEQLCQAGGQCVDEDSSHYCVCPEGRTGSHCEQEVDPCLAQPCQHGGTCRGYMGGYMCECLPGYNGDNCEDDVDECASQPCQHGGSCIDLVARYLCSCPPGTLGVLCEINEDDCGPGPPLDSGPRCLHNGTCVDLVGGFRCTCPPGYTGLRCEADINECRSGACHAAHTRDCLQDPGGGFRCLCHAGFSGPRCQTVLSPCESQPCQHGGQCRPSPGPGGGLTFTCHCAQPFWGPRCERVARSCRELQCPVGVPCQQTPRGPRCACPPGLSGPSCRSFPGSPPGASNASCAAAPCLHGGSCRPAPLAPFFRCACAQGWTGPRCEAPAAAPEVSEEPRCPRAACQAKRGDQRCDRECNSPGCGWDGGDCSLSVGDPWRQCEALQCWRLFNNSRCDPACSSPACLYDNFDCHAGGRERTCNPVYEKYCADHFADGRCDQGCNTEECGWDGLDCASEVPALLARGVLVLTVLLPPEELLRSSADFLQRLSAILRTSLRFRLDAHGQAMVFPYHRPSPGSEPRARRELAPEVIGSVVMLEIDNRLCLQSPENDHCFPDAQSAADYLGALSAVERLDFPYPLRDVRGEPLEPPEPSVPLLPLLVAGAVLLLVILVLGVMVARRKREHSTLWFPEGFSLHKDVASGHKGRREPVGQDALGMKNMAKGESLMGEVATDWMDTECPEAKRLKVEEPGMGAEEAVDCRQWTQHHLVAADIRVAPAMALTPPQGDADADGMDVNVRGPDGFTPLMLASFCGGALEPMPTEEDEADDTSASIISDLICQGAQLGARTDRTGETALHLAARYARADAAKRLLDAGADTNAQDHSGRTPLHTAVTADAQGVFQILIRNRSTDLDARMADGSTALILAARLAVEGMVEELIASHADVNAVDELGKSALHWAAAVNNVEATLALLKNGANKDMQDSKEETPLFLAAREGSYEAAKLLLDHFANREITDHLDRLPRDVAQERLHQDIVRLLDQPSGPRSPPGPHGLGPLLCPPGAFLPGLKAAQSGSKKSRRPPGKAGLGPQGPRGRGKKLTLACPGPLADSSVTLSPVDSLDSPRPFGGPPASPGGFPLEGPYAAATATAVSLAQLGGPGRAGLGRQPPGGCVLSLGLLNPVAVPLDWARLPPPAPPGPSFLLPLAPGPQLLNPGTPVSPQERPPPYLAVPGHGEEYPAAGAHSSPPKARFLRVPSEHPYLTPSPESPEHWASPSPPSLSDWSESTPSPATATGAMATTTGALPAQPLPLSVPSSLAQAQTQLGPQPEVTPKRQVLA

[20] = small-molecule microarray binders of probe aEGFR, primary screen, biochemical, biotinylated probe, 635/667 nm fluorescence (AID 1097); settings: higher = more signal;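 further: probe is a biotinylated anti-EGFR antibody binding compounds printed on slides; score combines fluorescence near 667 nm and signal to noise of each spot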

Row | Compound | composite z-score [1] | composite z-score [2] | composite z-score [3] | composite z-score [4] | composite z-score [5] | composite z-score [6] | composite z-score [7] | z-score [8] | composite z-score [9] | composite z-score [10] | composite z-score [11] | z-score [12] | z-score [13] | z-score [14] | composite z-score [15] | z-score [16] | composite z-score [17] | composite z-score [18] | composite z-score [19] | composite z-score [20]
1 | CO[C@@H]1COC(=O)[C@@H](C)NC(=O)CC=C[C@@H](C)[C@H](NS(=O)(=O)c2ccc(C)cc2)COC(=O)[C@H](C)NC(=O)CC=C[C@H]1C | -0.505 | 0.441 | -0.119 | 0.189 | -0.167 | -0.523 | 0.388 | 0.0404 (inactive) | -0.0334 | 0.168 | 1.36 | -0.263 (inactive) | -0.988 (inactive) | -0.331 (inactive) | 0.537 | 1.72 (inactive) | -0.319 | 0.879 | 0.225 | -0.0793
2 | CC(C)=CCCC(C)=CCON=C1C[C@@H](O)[C@@H](O)[C@@H]2[C@@H]3C(=O)N(c4ccc(F)cc4F)C(=O)[C@@H]3CC[C@@H]12 | -0.245 | 0.87 | -0.116 | 0.546 | -0.205 | 0.895 | 0.314 | 0.656 (inactive) | 0.356 | 0.0505 | 1.11 | 0.918 (inactive) | -2.43 (inactive) | -0.496 (inactive) | -0.0426 | 1.34 (inactive) | 0.0054 | 0.888 | 0.678 | -0.0381
3 | O=c1n(Cc2cc3c(cc2Cl)OCO3)c(=O)n2n1CC[C@@H]1C(=NOCc3ccccc3)[C@H]3O[C@H]3[C@@H](O)[C@@H]12 | -0.381 | 0.188 | -0.14 | 0.47 | 0.589 | 0.114 | 0.428 | -0.611 (inactive) | 0.764 | -0.0645 | 0.499 | -1.97 (inactive) | -1.25 (inactive) | -0.756 (inactive) | -0.056 | -0.363 (inactive) | -0.0963 | 0.498 | 0.68 | -0.0371
4 | CO[C@H]1COC(=O)[C@@H](Cc2ccccc2)NC(=O)[C@@H](C)COC(=O)CCC[C@@H]1C | -0.388 | 0.433 | -0.0319 | 0.286 | 0.106 | -0.203 | -0.361 | -0.224 (inactive) | 0.23 | -0.0391 | 0.231 | -0.875 (inactive) | -0.301 (inactive) | -0.784 (inactive) | -0.502 | 0.17 (inactive) | -0.185 | 0.304 | -0.0051 | -0.0152
5 | CCN1C(=O)[C@H]2[C@H]3[C@H](O)[C@H](O)CC(=O)[C@H]3CC[C@H]2C1=O | -0.652 | 0.481 | -0.0566 | 0.39 | 0.132 | 0.298 | 0.81 | 0.276 (inactive) | 0.0722 | 0.0373 | 0.288 | -0.955 (inactive) | -0.38 (inactive) | -0.18 (inactive) | 0.718 | 0.759 (inactive) | -0.228 | 0.675 | 0.386 | -0.0989
6 | CC(=O)Nc1ccc([C@@H]2N[C@H](C(=O)O)CC[C@H]2C)cc1 | -0.508 | 0.301 | -0.135 | 0.426 | 0.785 | 0.0589 | 0.151 | 0.564 (inactive) | 0.296 | -0.0618 | 0.0579 | 0.216 (inactive) | -0.228 (inactive) | 0.634 (inactive) | 0.184 | 0.622 (inactive) | -0.139 | 0.399 | 0.626 | -0.0493
7 | CC(C)CON=C1C[C@@H](O)[C@@H](O)[C@@H]2[C@@H]3C(=O)N(Cc4ccc5c(c4)OCO5)C(=O)[C@@H]3CC[C@H]12 | -0.504 | -0.111 | -0.149 | 0.715 | 0.392 | 1.01 | 1 | -0.261 (inactive) | 0.0313 | -0.0645 | 1.31 | 0.306 (inactive) | 0.754 (inactive) | 0.329 (inactive) | 2.33 | 0.396 (inactive) | -0.2 | 1.38 | 0.846 | -0.0697
8 | CO[C@H]1COC(=O)[C@H](C)NC(=O)CC=C[C@@H](C)[C@H](OC)COC(=O)[C@@H](OCc2ccccc2)C=C[C@@H]1C | -0.628 | 0.996 | -0.0877 | -0.299 | -0.542 | -0.954 | -1.45 | -0.0754 (inactive) | 0.0521 | -0.0994 | 0.269 | -0.365 (inactive) | -0.123 (inactive) | -0.118 (inactive) | -0.986 | 0.786 (inactive) | -0.166 | 0.941 | -0.458 | -0.15
9 | C=C(C)C(=O)OCC1CN2[C@@H](CC[C@@H](C)[C@@H]2c2ccc(Br)cc2)C(=O)O1 (stereo not given in full) | -0.393 | 0.0802 | -0.15 | 0.2 | 0.331 | -0.0076 | 0.546 | 1.11 (inactive) | 0.444 | -0.21 | 0.855 | 0.275 (inactive) | -0.369 (inactive) | -0.427 (inactive) | 0.734 | -0.166 (inactive) | -0.118 | 0.172 | 0.947 | -0.128
10 | CC[C@@H](c1ccccc1)n1c(=O)n2n(c1=O)[C@H]1[C@H](O)[C@@H]3O[C@@H]3C(=O)[C@H]1CC2 | -0.66 | -0.283 | -0.103 | 0.335 | 0.395 | -0.0023 | -0.088 | 0.327 (inactive) | 0.0182 | 0.0373 | 0.342 | -0.0637 (inactive) | -2.45 (inactive) | -0.0584 (inactive) | 0.396 | 0.473 (inactive) | 0.444 | 0.417 | 0.285 | -0.0431

Reference: PubChem BioAssay
